From PubChem BioAssay (NCI)
Compounds without any hit were thinned out: in the full panel of roughly 83,000, 20% have a hit.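 In brief: 96-well plates, 48 h treatment, single concentration, percent growth endpoint.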 Values without a mark were called inactive. Calls of active or inactive are those of the source. The calls were made as follows: active = growth percent below 10; inactive = the rest.

Legend:
Experiment in all cases: NCI-60 one-dose screen, 48 h (100 = growth as untreated, 0 = no growth, -100 = all killed)
Conditions in all cases: 10 µM unless noted
[1] = test system: BT-549 breast
[2] = test system: MDA-MB-435 melanoma
[3] = test system: SW-620 colon
[4] = test system: MCF7 breast
[5] = test system: HCT-116 colon
[6] = test system: HCC-2998 colon
[7] = test system: KM12 colon

Compound	growth [1]	growth [2]	growth [3]	growth [4]	growth [5]	growth [6]	growth [7]
CCN(CC)c1ccc2c(c1)Oc1nc(N)c(C#N)c(N)c1C2Sc1ccc(OC)cc1 (stereo unspecified)	-0.405% (active)	-26.8% (active)	-8.27% (active)	0.303% (active)	2.7% (active)	-49.2% (active)	-33% (active)
COc1cc2nc3c(=O)n(-c4ccc(C#N)cc4)cnn3c(=O)c2cc1OC	102%	98.5%	95.3%	103%	101%	97%	91.7%
CCCCOc1nc2ccc(C)cc2cc1/C=C/C(=O)/C=C/c1ccc2c(c1)OCO2	75.9%	35.8%	99.5%	37.8%	10.5%	106%	87.3%
O=C(Nc1ccc(S(=O)(=O)NC2CCCCCC2)cc1)C(c1ccccc1)S(=O)(=O)c1ccc(F)cc1 (stereo unspecified)	-3.97% (active)	-17% (active)	24.6%	0.0605% (active)	5.61% (active)	15.4%	5.09% (active)
CCCCN(CCCC)CC(CN(CC)CC)OC(=O)Nc1ccccc1 (stereo unspecified)	88.4%	102%	74.1%	79.4%	56.5%	85.1%	93.9%
O=C(NCc1ccccc1)c1ccc2c(c1)NC(=O)[C@@H]1CCCN21	110%	99.6%	96.4%	85.4%	105%	88%	84%
COc1ccc(NC(=O)c2sc3nc(C)c(C(C)=O)cc3c2N)cc1	86.5%	93.2%	97%	95.7%	88.6%	103%	105%
CCOC(=O)c1c(-c2ccc(O)cc2)c(C#N)c2c(C#N)c(N)nn2c1N	60.9%	1.63% (active)	42.6%	31.5%	67.6%	80.9%	47.5%
CCOC(=O)c1c(C(F)(F)F)n([O-])c2ccc(Cl)cc2[n+]1=O	-59.6% (active)	-70.1% (active)	-64.7% (active)	-57.6% (active)	-62.8% (active)	-90.8% (active)	-78.5% (active)
COc1cc(F)c(-c2nc3c(C)cccc3n2Cc2c(F)cccc2F)c(F)c1	98.5%	94.8%	91.6%	78.5%	74.6%	82.1%	90.1%
CCCCc1n(Cc2ccc3ccccc3c2)c2ccccc2[n+]1Cc1ccc2ccccc2c1	-74% (active)	-93.6% (active)	-79.8% (active)	-85.6% (active)	-83.2% (active)	-80.6% (active)	-82.9% (active)
Fc1ccc(N/N=C/c2ccc(-n3cccn3)cc2)cc1	92.2%	95.2%	79.6%	77%	91.9%	97.5%	80.1%
O=C1CC23OC(C(O)c4ccccc4N12)C1C(c2ccccc2)=NOC13 (stereo unspecified)	24.6%	-28% (active)	29.2%	26.4%	21.3%	85.2%	28.9%
C/C(=N\NC(=O)c1ccncc1)c1ccc(N)cc1	93.2%	102%	101%	95.9%	99.6%	106%	106%
COc1ccc(C(=O)c2cc(F)c(F)c(OC)c2F)cc1OC(=O)CCl	36.3%	-27.7% (active)	20.6%	19.2%	20.5%	79.5%	31.1%
COC(=O)c1ccc(NC(=O)CSc2nc(-c3ccc(F)cc3)nc3ccccc23)cc1	81.5%	68.1%	79.6%	61.1%	49.8%	102%	73.9%
O=C(Nc1cc(=O)[nH]c(=O)[nH]1)C(Cl)Cl	107%	110%	100%	97.1%	107%	92.4%	107%

Compound	growth [1]	growth [2]	growth [3]	growth [4]	growth [5]	growth [6]	growth [7]
COc1cc2nc3c(=O)n(CCN(C)C)cnn3c(=O)c2cc1OC	98.6%	97.3%	97%	95.9%	101%	99.3%	95.1%
Nc1ccc(C(=O)Nc2cccc(C(=O)Nc3ccc4c(O)c(N=Nc5ccc(N=Nc6ccc(S(=O)(=O)O)cc6)cc5)c(S(=O)(=O)O)cc4c3)c2)cc1	111%	106%	105%	94.8%	91.8%	98%	104%
COC(=O)/C=C/c1cc(OC)c2c(c1)[C@@H](C(=O)OC)[C@H](c1ccc(OC)c(OC)c1)O2	36.7%	-42.3% (active)	30.4%	19.6%	15.9%	59.5%	27.6%
CC(C)NS(=O)(=O)c1cccc(-c2ccc3c4c(n(CCCN(C)C)c(=O)c3c2)-c2ccccc2C4=O)c1	95.6%	92.9%	57.4%	38.8%	-66% (active)	96.8%	93.9%
COc1cc(/C=C/C(=O)c2ccc(NC(=O)CSc3nnc(-c4cc(OC)c(OC)c(OC)c4)n3-c3ccccc3)cc2)cc(OC)c1OC	-19.6% (active)	-36.1% (active)	-76.4% (active)	11.2%	-80.6% (active)	-91.8% (active)	-6.65% (active)
O=C1C(Cl)=C(Nc2ccc3c(c2NC2=C(Cl)C(=O)c4ccccc4C2=O)C(=O)c2ccccc2C3=O)C(=O)c2ccccc21	42.3%	-64.7% (active)	24.7%	-7.63% (active)	2.25% (active)	67%	39%
O=C(CCl)N1CCCc2ccccc21	97.1%	91.8%	99%	92%	95.9%	96.6%	90.4%
Cc1nccc2c3ccc(OCc4cn(-c5ccc(Br)cc5)nn4)cc3n(CC(C)C)c12	54.4%	61.3%	48%	31.2%	23%	70.3%	44.8%
Nc1c(C(=O)c2ccccc2)sc2nc(-c3cc4ccccc4o3)cc(-c3ccc(Cl)cc3)c12	97.9%	108%	118%	92%	101%	108%	93.4%
Cc1cccc(C)c1Nc1nnc(-c2ccc(F)cc2)o1	107%	103%	98.1%	96.6%	101%	99.4%	89.2%
CS(=O)(=O)O[C@@H]1C(=O)N(c2cc3c4ccccc4ccc3c3ccccc23)[C@H]1c1ccc(F)cn1	44.6%	-26% (active)	22.5%	21.6%	14.3%	60.1%	23%
O=c1cc(/C=N\Nc2nc(-c3ccc(Cl)cc3Cl)cs2)c2cc(Cl)ccc2o1	96.7%	105%	104%	78.2%	80%	105%	94.3%
O=c1c2ccccc2oc2ccc(OCCCCCCN3CCCCCC3)cc12	60.5%	44.6%	23.5%	28.9%	25.6%	62.9%	29%
Cc1nc2sc(C(=O)Nc3ccccc3)c(N)c2cc1C(C)O (stereo unspecified)	74.3%	-41.1% (active)	26.4%	16.7%	30.2%	46.8%	26.1%
Cc1ccc(C2CC(c3ccc(Nc4nc(NCCO)nc(NCCO)n4)cc3)=NN2c2ccc(Cl)cc2)cc1 (stereo unspecified)	79%	61.5%	80.4%	27.6%	41.2%	64.1%	52.4%
[2H]c1nc(Nc2ncc3cc(C(=O)N(C)C)n(C4CCCC4)c3n2)c([2H])c([2H])c1N1C([2H])([2H])C([2H])([2H])NC([2H])([2H])C1([2H])[2H]	89.4%	68.9%	35.5%	46.9%	40.9%	77.5%	42.5%
